Source: PubChem BioAssay AID1159580 (chemical genetic matrix, 2015)
Hit rate of the full screen: of about 5,500 compounds, about 2,000 (36%) were called active. Another 18% or so got no clear call; they are omitted. Rule as the data show it: active = normalized growth mostly below about 0.91 (no sharp cut-off); inconclusive = no clear call, values can overlap the other calls; inactive = mostly above about 0.92. The list shows a part of the results.

Test: chemical genetic growth profiling, strain panel (AID 1159580);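 also: tested at 20 µM; growth read once vehicle control cultures reached saturation at 30 °C; 1 = growth at the plate median or of vehicle wells; lower values mean less growth of the strain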
Details: S. cerevisiae deletion strains, growth OD
[1] = locus YDL101C, strain DUN1, stronger effect = lower value
[2] = locus YHR030C, strain SLT2, stronger effect = lower value

Measured: normalized growth

Cc1nn(Cc2n[nH]c(=S)o2)c(C)c1Br
inactive: locus YAL013W, strain DEP1, stronger effect = lower value 0.998 | locus YBR229C, strain ROT2, stronger effect = lower value 0.993 | [1] 1 | locus YDR150W, strain NUM1, stronger effect = lower value 0.933 | locus YEL061C, strain CIN8, stronger effect = lower value 1.02 | locus YGR078C, strain PAC10, stronger effect = lower value 0.981 | [2] 1.02 | locus YHR087W, strain rtc3, stronger effect = lower value 0.983 | locus YJL187C, strain SWE1, stronger effect = lower value 0.968 | locus YJR043C, strain POL32, stronger effect = lower value 0.983 | locus YJR075W, strain HOC1, stronger effect = lower value 0.979 | locus YKL190W, strain CNB1, stronger effect = lower value 1.02 | locus YLR039C, strain RIC1, stronger effect = lower value 1.02 | locus YLR058C, strain SHM2 (second series), stronger effect = lower value 0.996 | locus YLR085C, strain ARP6, stronger effect = lower value 1.09 | locus YLR262C, strain YPT6, stronger effect = lower value 1.04 | locus YML094W, strain GIM5, stronger effect = lower value 1.02 | locus YMR219W, strain ESC1, stronger effect = lower value 0.996 | locus YMR263W, strain SAP30, stronger effect = lower value 0.93 | locus YNL128W, strain TEP1, stronger effect = lower value 1.01 | locus YNL153C, strain GIM3, stronger effect = lower value 1.01 | locus YNL298W, strain CLA4 (second series), stronger effect = lower value 1.05 | locus YNL322C, strain KRE1, stronger effect = lower value 0.999 | locus YNR030W, strain Alg12, stronger effect = lower value 1.01 | locus YPL055C, strain LGE1, stronger effect = lower value 0.955 | locus YPL241C, strain CIN2, stronger effect = lower value 1.02 | locus YPR135W, strain CTF4, stronger effect = lower value 1.04

Cc1nn(Cc2nnc(SCc3cccc(C(F)(F)F)c3)o2)c(C)c1Br
active: locus YLR113W, strain HOG1, stronger effect = lower value 0.854
inactive: locus YAR019C, strain CDC15, stronger effect = lower value 0.982 | locus YBL105C, strain PKC1, stronger effect = lower value 0.969 | locus YBR135W, strain CKS1, stronger effect = lower value 0.967 | locus YBR136W, strain MEC1, stronger effect = lower value 0.97 | locus YBR160W, strain CDC28, stronger effect = lower value 0.975 | locus YDL017W, strain CDC7, stronger effect = lower value 0.977 | locus YDL028C, strain MPS1, stronger effect = lower value 0.973 | [1] 0.972 | locus YDL108W, strain KIN28, stronger effect = lower value 0.969 | locus YDL132W, strain cdc53, stronger effect = lower value 0.969 | locus YDL214C, strain PRR2, stronger effect = lower value 0.932 | locus YDR052C, strain DBF4, stronger effect = lower value 0.983 | locus YDR054C, strain cdc34, stronger effect = lower value 0.975 | locus YDR226W, strain ADK1, stronger effect = lower value 0.977 | locus YDR477W, strain SNF1, stronger effect = lower value 0.968 | locus YER123W, strain YCK3, stronger effect = lower value 0.921 | locus YER133W, strain GLC7, stronger effect = lower value 0.967 | locus YFL009W, strain cdc4, stronger effect = lower value 0.973 | locus YFL029C, strain CAK1, stronger effect = lower value 0.979 | locus YFR003C, strain YPI1, stronger effect = lower value 0.971 | locus YFR019W, strain FAB1, stronger effect = lower value 0.952 | locus YFR028C, strain CDC14, stronger effect = lower value 0.963 | locus YGR040W, strain KSS1, stronger effect = lower value 0.957 | locus YGR052W, strain FMP48, stronger effect = lower value 0.965 | locus YGR092W, strain DBF2, stronger effect = lower value 0.987 | [2] 1.03 | locus YHR079C, strain IRE1, stronger effect = lower value 1 | locus YHR082C, strain KSP1, stronger effect = lower value 1 | locus YHR205W, strain SCH9, stronger effect = lower value 0.959 | locus YIL147C, strain SLN1, stronger effect = lower value 0.968 | locus YJL095W, strain BCK1, stronger effect = lower value 0.965 | locus YJL128C, strain PBS2, stronger effect = lower value 0.945 | locus YJL157C, strain FAR1, stronger effect = lower value 0.965 | locus YJR016C, strain ILV3, stronger effect = lower value 0.978 | locus YJR066W, strain TOR1 (second series), stronger effect = lower value 0.969 | locus YJR066W, strain TOR1, stronger effect = lower value 1.03 | locus YKL048C, strain ELM1, stronger effect = lower value 0.974 | locus YKL067W, strain YNK1, stronger effect = lower value 0.944 | locus YKL101W, strain HSL1, stronger effect = lower value 0.905 | locus YKL193C, strain SDS22, stronger effect = lower value 0.971 | locus YKL203C, strain TOR2, stronger effect = lower value 1.01 | locus YLR133W, strain CKI1, stronger effect = lower value 0.935 | locus YLR403W, strain SFP1, stronger effect = lower value 0.949 | locus YML070W, strain DAK1, stronger effect = lower value 0.916 | locus YMR001C, strain CDC5, stronger effect = lower value 0.973 | locus YMR205C, strain PFK2 (second series), stronger effect = lower value 0.946 | locus YMR277W, strain FCP1, stronger effect = lower value 0.974 | locus YNL006W, strain LST8, stronger effect = lower value 0.971 | locus YNL020C, strain ARK1, stronger effect = lower value 0.942 | locus YNL161W, strain CBK1, stronger effect = lower value 0.969 | locus YNL183C, strain NPR1, stronger effect = lower value 0.99 | locus YNL207W, strain RIO2, stronger effect = lower value 0.975 | locus YNL222W, strain SSU72, stronger effect = lower value 0.97 | locus YNL307C, strain MCK1 (second series), stronger effect = lower value 0.956 | locus YOL078W, strain AVO1, stronger effect = lower value 0.967 | locus YOL136C, strain PFK27, stronger effect = lower value 0.881 | locus YOR061W, strain CKA2, stronger effect = lower value 0.952 | locus YOR119C, strain RIO1, stronger effect = lower value 1.02 | locus YOR231W, strain MKK1, stronger effect = lower value 0.91 | locus YOR329C, strain SCD5, stronger effect = lower value 0.978 | locus YPL031C, strain PHO85, stronger effect = lower value 0.961 | locus YPL153C, strain RAD53, stronger effect = lower value 0.972 | locus YPL204W, strain HRR25, stronger effect = lower value 0.932 | locus YPL209C, strain IPL1, stronger effect = lower value 0.982 | locus YPL256C, strain CLN2, stronger effect = lower value 0.965 | locus YPR025C, strain CCL1, stronger effect = lower value 0.974 | locus YPR106W, strain ISR1, stronger effect = lower value 0.975 | locus YPR111W, strain DBF20, stronger effect = lower value 0.947 | strain NNK1, stronger effect = lower value 0.961 | strain TSCII, stronger effect = lower value 0.972
